PubChem BioAssay (EPA / NIEHS)
Results filed as inconclusive are left out. The source holds several records for some structures; these can differ, active in one and inactive in another. Active and inactive are the calls of the source. The calls were made as follows, unless noted: active = hit-call score of the fitted dose curve at least 0.9, where 1 is the maximum; inactive = score below 0.9.

Assays:
[1] = read-out: Thyroid Hormone Responsive (THRSP), THRSP (gene 7069); test: LTEA_HepaRG_THRSP: Life Technologies and Expression Analysis (LTEA) Assay for Thyroid Hormone Responsive (THRSP) using HepaRG (AID 2283536); conditions: mRNA level, 48 h; actives raise or lower the signal
Method in brief: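 THRSP transcript quantified by Fluidigm qRT-PCR against three housekeeping genes after 48 h chemical exposure of HepaRG cells in serum-free induction medium; eight-point half-log series, top 100 uM, 0.5% DMSO vehicle, duplicate wells.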

[2] = read-out: Cellular tumor antigen p53 (Homo sapiens) (UniProt P04637); test: LTEA_HepaRG_TP53: Life Technologies and Expression Analysis (LTEA) Assay for Tumor Protein P53 (TP53) using HepaRG (AID 2283537); conditions: mRNA level, 48 h; actives raise or lower the signal
Method in brief: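 Read-out is TP53 transcript level by microfluidic qRT-PCR, normalised to three housekeeping genes and fitted bidirectionally against DMSO. Human HepaRG cells received compounds for 48 h, highest concentration 100 uM.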

[3] = read-out: UDP glucuronosyltransferase (UGT1A1), UGT1A1 (gene 54658); test: LTEA_HepaRG_UGT1A1: Life Technologies and Expression Analysis (LTEA) Assay for UDP glucuronosyltransferase (UGT1A1) using HepaRG (AID 2283538); conditions: mRNA level, 48 h; actives raise or lower the signal
Method in brief: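 Cells are plated, cultured 48 h, switched to serum-free induction medium, then dosed 48 h at eight concentrations (max 100 uM, 0.5% DMSO). RNA is isolated and UGT1A1 expression measured by qRT-PCR; changes versus DMSO are fitted in both directions.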

[4] = read-out: UDP glucuronosyltransferase (UGT1A6), UGT1A6 (gene 54578); test: LTEA_HepaRG_UGT1A6: Life Technologies and Expression Analysis (LTEA) Assay for UDP glucuronosyltransferase (UGT1A6) using HepaRG (AID 2283539); conditions: mRNA level, 48 h; actives raise or lower the signal
Method in brief: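 qRT-PCR readout of UGT1A6 mRNA (normalized to ACTB/GAPDH/POLR2A) in differentiated HepaRG cells after 48 h chemical exposure; 8 concentrations, top 100 uM, half-log steps, 0.5% DMSO. Bidirectional curve fit relative to DMSO baseline.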

[5] = read-out: X-box binding protein 1 (XBP1), XBP1 (gene 7494); test: LTEA_HepaRG_XBP1: Life Technologies and Expression Analysis (LTEA) Assay for X-box binding protein 1 (XBP1) using HepaRG (AID 2283540); conditions: mRNA level, 48 h; actives raise or lower the signal
Method in brief: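 HepaRG, 48 h exposure, 8-pt half-log CRC top 100 uM, 0.5% DMSO vehicle, duplicates. Readout: TaqMan qRT-PCR of XBP1 mRNA, housekeeping-normalised (ACTB/GAPDH/POLR2A); bidirectional fit vs DMSO baseline.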

[6] = LTEA_HepaRG_LDH_cytotoxicity: Cytotoxicity Assessment in the Life Technologies and Expression Analysis (LTEA) Assay (AID 2283563; active = hit-call score of the fitted dose curve at least 0.9, where 1 is the maximum;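 as to AC50: LDH activity released into spent culture medium as a marker of cell death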)
Method in brief: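 HepaRG (human liver line), 48 h exposure, 8-pt half-log series from 100 uM, 0.5% DMSO vehicle, duplicates. Read-out: LDH in spent medium. Positive-direction fit vs DMSO baseline.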

[7] = ATG_XTT_Cytotoxicity: Cytotoxicity Assessment in the Attagene TRANS-FACTORIAL HepG2 Assay (AID 2283584; active = hit-call score of the fitted dose curve at least 0.9, where 1 is the maximum)
Method in brief: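 XTT readout of cell number in transfected HepG2 cells, 24 h post-dosing; DMSO serves as negative control and baseline, with activity taken as loss of viability signal.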

[8] = biological target: Cellular tumor antigen p53 (Homo sapiens) (UniProt P04637); test: TOX21_p53_BLA_p2_ratio: Tox21 HCT-116 p53 Agonism Beta-lactamase Assay, Ratio, Phase 2 (AID 2283592; active = hit-call score of the fitted dose curve at least 0.9, where 1 is the maximum)
Method in brief: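 Readout: blue/green (460/530 nm) FRET emission ratio after 2 h CCF4-AM loading at room temperature, excitation 405 nm. HCT116 p53 bla cells, 16 h compound exposure at 37C, 5% CO2; agonist direction fitted against DMSO baseline.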

[9] = TOX21_p53_BLA_p3_viability: Viability Assessment in the Tox21 HCT-116 p53 Agonism Beta-lactamase Assay, Phase 3 (AID 2283593; active = hit-call score of the fitted dose curve at least 0.9, where 1 is the maximum;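 also: cells exposed to compound for 16 h before reading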)
Method in brief: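 Cellular ATP was quantified by CellTiter-Glo luminescence, read after 30 min at room temperature. Beforehand, HCT116 cells (4000/well) received compound 5 h post-seeding, 217-fold diluted from DMSO, then incubated 16 h at 37C.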

[10] = TOX21_p53_BLA_p2_viability: Viability Assessment in the Tox21 HCT-116 p53 Agonism Beta-lactamase Assay, Phase 2 (AID 2283591; active = hit-call score of the fitted dose curve at least 0.9, where 1 is the maximum;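 also: actives lower the ATP signal meaning cytotoxicity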)
Method in brief: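 Cytotoxicity readout: CellTiter-Glo ATP luminescence, 30 min at room temperature, after the beta-lactamase read. Cells were HCT116 exposed 16 h at 37C to compounds pin-transferred at 217-fold dilution from DMSO stocks.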

Measured: AC50

Chain of Cellular tumor antigen p53 (Homo sapiens) (P04637 whole entry, looked up): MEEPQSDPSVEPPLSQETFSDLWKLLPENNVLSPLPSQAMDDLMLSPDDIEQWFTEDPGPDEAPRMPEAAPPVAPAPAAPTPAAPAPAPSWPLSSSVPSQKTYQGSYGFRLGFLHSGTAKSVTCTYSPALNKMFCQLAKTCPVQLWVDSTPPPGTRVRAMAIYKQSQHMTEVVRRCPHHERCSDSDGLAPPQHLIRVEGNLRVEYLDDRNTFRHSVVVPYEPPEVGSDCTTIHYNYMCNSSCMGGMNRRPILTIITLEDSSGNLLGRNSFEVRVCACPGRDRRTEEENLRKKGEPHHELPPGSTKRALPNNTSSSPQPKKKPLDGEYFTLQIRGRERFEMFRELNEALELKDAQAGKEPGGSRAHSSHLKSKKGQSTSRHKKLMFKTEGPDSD

Cc1cccc(C)c1N
not listed: [9] | [10]
inactive: all other assays above

CCSC(=O)N(CC)C1CCCCC1
inactive: [1] | [3] | [4] | [5] | [6]

CCCCCCOC(=O)c1ccccc1C(=O)OCCCCCC
active: [3] 62 µM
not listed: [8] | [10]
inactive: all other assays above

Cc1cc(-c2ccc(N)c(C)c2)ccc1N
active: [3] 26.7 µM | [8] 87.2 µM
inactive: [1] | [2] | [4] | [5] | [6] | [10] | [8]

O=NN(c1ccccc1)c1ccccc1
not listed: [6] | [7] | [9]
inactive: all other assays above

O=C(O)C(F)(F)C(F)(F)C(F)(F)C(F)(F)C(F)(F)C(F)(F)C(F)(F)C(F)(F)C(F)(F)F
active: [1] 15.6 µM | [3] 36.2 µM | [4] 38.6 µM | [6] 63.4 µM
not listed: [2]
inactive: all other assays above

O=S(=O)(O)C(F)(F)C(F)(F)C(F)(F)C(F)(F)C(F)(F)C(F)(F)F
active: [3] 38.6 µM
not listed: [10]
inactive: all other assays above

CC(C)C(=O)OCC(C)(C)C(OC(=O)C(C)C)C(C)C (centres undefined)
active: [9] 46.4 µM
not listed: [10]
inactive: all other assays above

N#Cc1ccc(N(CC(N)=O)CC(F)(F)F)cc1C(F)(F)F
inactive: [2] | [4] | [5] | [6] | [10]
active: [1] 0.103 µM | [3] 22.6 µM

ClC1=C(Cl)[C@]2(Cl)[C@@H]3[C@H]4C[C@H]([C@@H]5O[C@H]45)[C@@H]3[C@@]1(Cl)C2(Cl)Cl
active: [1] 93 µM | [3] 2.04 µM
not listed: [7] | [8]
inactive: all other assays above
